# In PubChem BioAssay (NCI):
# “And” between values parts separate entries of the source, which are not always exact repeats. Identical values can stand only once. The panel holds about 83,000 compounds, 20% with a hit somewhere; the sample as a whole holds those more often.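 96-well plates, one dose, 48 hours. Percent growth reported; active if below 10.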 Values without a mark were called inactive. The source made the active and inactive calls.
# System: MDA-MB-468 breast
# Experiment: NCI-60 one-dose screen, 48 h (100 = growth as untreated, 0 = no growth, -100 = all killed)
# Settings: 10 µM unless noted
row,Compound,growth
1,CCCN1C(=O)N(CCC)C2C1NN=c1s/c(=C3\C(=O)N(C(C)C)c4ccccc43)c(=O)n12 (configuration not stated),35.7%
2,Cc1ccc2c(c1)C(=O)C(c1c(-c3[nH]c(=O)c4ccc(C)cc4c3O)c(O)c3ccccc3c1O)=NC2=O,-23.1% (active)
3,O=C1CC(c2nc3ccccc3s2)CN1C1CCCCC1 (configuration not stated),104%
4,COc1ccc(/C=C2/SC(=Nc3c(C)nn(-c4ccccc4)c3N)NC2=O)cc1,7.17% (active)
5,Oc1cc(O)c2c(=S)cc(-c3ccc(Cl)cc3)oc2c1,-6.34% (active)
6,Fc1ccc(-c2cc3nc(C(Cl)Cl)nc(-c4ccc(F)cc4)n3n2)cc1,-63.6% (active)
7,C=C1NC(=O)C(C(C)CC)NC(=O)C2CSCC(NC(=O)CCC(=O)O)C(=O)NC(Cc3ccccc3)C(=O)NC(C)C(=O)NC(CC(C)CC)C(=O)NC(C(=O)NC(Cc3ccccc3)C(=O)N3CCCC3C(=O)N2)C(C)OC(=O)C(CO)NC(=O)C(C(O)COC)N(C)C(=O)C(C(C)C)NC(=O)C(CC(C)CC)NC1=O (configuration not stated),0.0436% [6 µM] (active)
8,CC(C)C1=NOC(=O)C1=Cc1cn(-c2cccnc2)nc1-c1ccccc1,108%
9,O=C(/C=C/c1ccccc1)c1cccc(O)c1,111% and 90.2%
10,CCOC(=O)C1=C(C)NC(=O)NC1c1cccs1 (configuration not stated),102%
11,N=C(N)c1ccc(-c2ccc(-c3ccccc3)o2)cc1,-68.6% (active)
12,COC1OC(C(O)C(O)CO)C(O)C(O)C1O (configuration not stated),101%
13,O=C(O)c1ccc(-c2nn(-c3ccc(C(F)(F)F)cc3)cc2CNc2ccc(Oc3ccccc3)cc2)cc1,117%
14,Cc1cc2nc3c4cc(Cl)ccc4n(CCN(C)C)c3nc2cc1C,-42.1% (active)
15,Clc1cccc(-c2nc(-c3cccs3)no2)c1,3.37% (active)
16,CCOC(=O)c1ccccc1-c1c2ccc(=[N+](C)C)cc-2oc2cc(N(C)C)ccc12,-17.9% (active)
17,O=c1[nH]c2cc(O)ccc2n2cc3c(F)cccc3c12,28.7%
18,C(#CCN1CCOCC1)CCCN1CCOCC1,93.6% and 110%
19,O=C(CNc1nc(-c2ccc(Cl)cc2)cs1)Nc1ccc(-c2nc3ccccc3s2)cc1,-39.5% (active)
20,C=C(C=O)[C@@H]1CC[C@]2(COC(C)=O)CC[C@]3(C)C(CC[C@@H]4[C@@]5(C)CC[C@H](OC(C)=O)C(C)(C)[C@@H]5CC[C@]43C)[C@@H]12 (some centres not stated),5.16% (active)
21,NC1=C(Cl)C(=O)c2ccc(S(N)(=O)=O)cc2C1=O,-92.4% (active)

row,Compound,growth
1,Cc1c(-c2ccc(O)cc2)n(Cc2ccc(OCCN3CCCCCC3)cc2)c2ccc(O)cc12,74%
2,CCCCNC(=O)Oc1ccc(/C(=C(\C)c2ccccc2)c2ccc(OCCN(CC)CC)cc2)cc1,70.3%
3,CCOC(=O)c1c(NCC(=O)Nc2cccc([N+](=O)[O-])c2)sc2c1CCCC2,-77.2% (active)
4,COc1cccc(-c2nc3sccn3c2-c2ccnc(NCCNS(=O)(=O)c3ccc(F)cc3)c2)c1,19.2%
5,CCn1c(Sc2nnc(NC(=O)CSC(=S)N3CCCCC3)s2)nc2c1c(=O)n(C)c(=O)n2C,98.7%
6,O=C(CCCCCCNC(=O)C(O)(O)C(F)(F)F)Nc1nc2ccccc2s1,-12.8% (active)
7,O=S(=O)(NCCCNc1nccc(-c2[nH]c(-c3ccccc3)nc2-c2ccc(Cl)c(O)c2)n1)c1ccc(Br)cc1,25.9%
8,COc1cc(/C=C/C(=O)c2ccc(NC(=O)CN3CCN(c4cc5c(cc4F)c(=O)c(C(=O)O)cn5C4CC4)CC3)cc2)cc(OC)c1OC,-1.82% (active)
9,COc1cccc(/C=N/NC(=O)c2ccccc2Nc2ccnc(C(F)(F)F)c2)c1O,-19.6% (active)
10,O=C(NOC[C@H](O)CO)c1ccc(F)c(F)c1Nc1ccc(I)cc1F,106%
11,COc1ccc(C(c2cc(OC)c(OC)c(OC)c2)N2CCCCC2)cc1 (configuration not stated),9.32% (active)
12,c1csc(-c2[nH]nc3c2CCc2ccccc2-3)c1,-18.7% (active)
13,C#CCN1C(=O)/C(=c2\sc3n(c2=O)C2C(NN=3)N(CC)C(=O)N2CC)c2ccccc21 (configuration not stated),-26.9% (active)
14,COc1cc(CCC[P+](c2ccccc2)(c2ccccc2)c2ccccc2)c(OC)c2c1OCO2,-25.3% (active)
15,CN(Cc1cc(Cl)cc(Cl)c1O)Cc1cc(Cl)cc(Cl)c1O,36.5%
16,CCOC(=O)C/C(=N\Nc1cc(=O)[nH]c2ccc(C)cc12)C(=O)OCC,91.1%
17,COc1ccc2[nH]cc(-c3nn4cc(-c5ccncc5)nc4s3)c2c1,29.2%
18,CCN1C(=O)N[C@H]2[C@@H]3NC(=O)c4ccc(Cl)n4[C@@H]3C[C@]21O,-6.44% (active)
19,CC12CCC3C(CCC4CC(O)CCC43C)C1C/C(=C/O)C(=O)O2 (configuration not stated),108%
20,Cc1ccc2c(n1)C(=O)C(Cl)=C(Nc1ccc(C(C)C)cc1)C2=O,-44.8% (active)
21,O=C(NCCN1CCOCC1)OCc1nc2nc(Cl)nc(N3CCOCC3)c2[nH]1,10.1%

row,Compound,growth
1,CCOC(=O)C/C(=N\Nc1cc(=O)[nH]c2ccc(OC)cc12)C(=O)OCC,89.1%
2,Nc1ccc2c(O)cc(S(=O)(=O)O)cc2c1,110%
3,Cc1nc2cncc(C#Cc3cncc(C(=O)Nc4ccc(CN5CCN(C)CC5)c(C(F)(F)F)c4)c3)c2nc1C,37.3%
4,O=C1C=CC(=O)N1c1ccccc1,106%
5,Cn1ccc2c3c(ccc21)CC3=O,106%
6,CC[N+](C)(C)N,95.9%
7,O=C(Nc1ccc(N2CCNCC2)cn1)c1[nH]ncc1Nc1ncnc2sc3c(c12)CCC3,-37.9% (active)
8,Cc1ccc(/C=C/c2c(C(=O)/C=C/c3ccccc3)c(C)nc3ccccc23)cc1,38.1%
9,C=CCn1c(SCC(=O)Nc2ccc(C(=O)/C=C/c3ccccc3)cc2)nnc1-c1ccc(OC)c(OC)c1,59.5%
10,CC1CCC2(OC1)OC1CC3C4CC=C5CC(O)CCC5(C)C4CCC3(C)C1C2C (configuration not stated),89.4%
11,NC(=O)c1cccc(C#CCNC[C@H]2C[C@@H](n3ccc4c(Cl)ncnc43)[C@H](O)[C@@H]2O)c1,95.9%
12,C=CN(C(=O)N1CCN(c2cc3c(cc2F)c(=O)c(C(=O)O)cn3C2CC2)CC1)c1nc(-c2ccc(C)cc2)cs1,44.4%
13,CCOc1ccc(NC(=S)N2CCC(CCCC3CCN(C(=S)Nc4ccc(OCC)cc4)CC3)CC2)cc1,58.7%
14,C#C[C@]1(O)CC[C@H]2[C@@H]3CC=C4c5sc(-c6ccccn6)nc5CC[C@]4(C)[C@H]3CC[C@@]21C,89.2%
15,NC1CCC(Nc2nc(NCc3cc(Cl)ccc3O)c3ncn(C4CCCC4)c3n2)CC1 (configuration not stated),-51% (active)
16,CC(C)c1ccc(Nc2n[nH]c(=S)s2)cc1,107%
17,CCCCCC(=O)Oc1ccc(/C(=C(\C)c2ccccc2)c2ccc(OCCN(CC)CC)cc2)cc1,61.5%
18,CC(=O)O[C@@H]1/C=C/C(=O)N[C@@H](C)CCC/C=C/[C@@H]2CCC[C@H]21,101%
19,c1ccc2sc(SSN3CC4CCC(CC4)C3)nc2c1,122%
20,CC(=O)CC(C)(C)c1ccc(Cl)cc1,90.4%
21,Cc1c(C(=O)N[C@@H](Cc2ccccc2)C(=O)C(=O)NCCc2ccccc2)[nH]c2ccccc2c1=O,110%

row,Compound,growth
1,Cc1ccccc1C(=O)c1ccccc1C(=O)O,108%
2,COc1cc(C2=NN(C(C)=O)C(c3ccc(OC(C)=O)cc3OC(C)=O)O2)c(OC(C)=O)c2ccccc12 (configuration not stated),-9.39% (active)
3,CNc1ccc(NC)c2c1C(=O)c1ccccc1C2=O,-7.38% (active)
4,O=C1NC(=S)NC(=O)C1=Cc1cn(Cc2cn(Cc3cccc4ccccc34)nn2)c2ccccc12,94.9%
5,O=C(/C=C/c1cccnc1)c1ccccc1,99.2%
6,OCCN1CCN(c2nc(Nc3ccc(-c4nc5ccccc5[nH]4)cc3)c3cn[nH]c3n2)CC1,-82.3% (active)
7,COc1cnc2c(c1)C(=O)c1c-2n(CCCN2CCCC2)c(=O)c2cc(F)ccc12,-29.5% (active)
8,CC(=O)c1c(C)c2cnc(Nc3ccc(N4CCNCC4)cn3)nc2n(C2CCCC2)c1=O,26.9%
9,CC1(C)C(=O)/C(=C\c2ccco2)C[C@]2(C)[C@H]3CC=C4[C@@H]5C[C@](C)(C(=O)O)CC[C@]5(C)CC[C@@]4(C)[C@]3(C)CC[C@@H]12,-47.2% [100 µM] (active)
10,Cc1ccsc1[C@H]1c2[nH]c3ccccc3c2C[C@H]2C(=O)N(CCCCCCC(=O)NO)CC(=O)N12,46.6%
11,COc1cnc2c(c1)C(=O)c1c-2n(CCCN2CCC(N)CC2)c(=O)c2cc([N+](=O)[O-])ccc12,74%
12,Cn1cc(-c2nn3cc(-c4cccnc4)nc3s2)c2cc(F)ccc21,66.3%
13,CCOC(=O)C1=C(CCl)N(C)C(=O)NC1c1ccc2c(c1)OCO2 (configuration not stated),24.1%
14,CN1CCCc2cc(/C=C3\SC(=S)N(C(Cc4ccc(O)cc4)C(=O)O)C3=O)ccc21 (configuration not stated),93.6%
15,Cc1cc(C(C)(C)c2cc(C)c(O)c(CN(C)C)c2)cc(CN(C)C)c1O,67.7%
16,O=S(=O)(O)c1ccc(Cl)c(Cl)c1,115%
17,NCc1cn2cc(Cl)sc2n1,101%
18,Cc1cccc(NC(=O)CSc2nc3ccc([N+](=O)[O-])cc3[nH]2)c1,48.6%
19,C#Cc1cccc(NC(=O)c2cccc(NC(=O)CCl)c2)c1,-52.7% [8.25 µM] (active)
